According to PubChem BioAssay AID1159580 (chemical genetic matrix, 2015):
“And” between values parts separate entries of the source, which are not always exact repeats. Identical values can stand only once. Among all 5,500 compounds or so, about 2,000 (36%) were called active. Inconclusive results (about 18%) are left out. Rule as the data show it: active = normalized growth mostly below about 0.91 (no sharp cut-off); inconclusive = no clear call, values can overlap the other calls; inactive = mostly above about 0.92. The list shows a part of the results.

Test: chemical genetic growth profiling, strain panel (AID 1159580);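 also: tested at 20 µM; growth read once vehicle control cultures reached saturation at 30 °C; 1 = growth at the plate median or of vehicle wells; lower values mean less growth of the strain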
Settings: S. cerevisiae deletion strains, growth OD

Measured: normalized growth

C[C@@H]1CC[C@H]2[C@@H](C)C(=O)O[C@@H]3O[C@@]4(C)CC[C@@H]1[C@]32OO4
active: locus YAL021C, strain ccr4, hits give low values 0.741 | locus YAL026C, strain drs2, hits give low values 0.824 | locus YAL030W, strain snc1, hits give low values 0.89 | locus YBL061C, strain skt5, hits give low values 0.903 | locus YBR009C, strain hhf1, hits give low values 0.788 | locus YBR023C, strain chs3, hits give low values 0.906 | locus YBR171W, strain sec66, hits give low values 0.889 | locus YBR231C, strain swc5, hits give low values 0.713 | locus YBR279W, strain paf1, hits give low values 0.864 | locus YCL011C, strain gbp2, hits give low values 0.869 | locus YCL016C, strain dcc1, hits give low values 0.837 | locus YCL029C, strain bik1, hits give low values 0.887 | locus YCL069W, strain vba3, hits give low values 0.924 | locus YCR088W, strain abp1, hits give low values 0.921 | locus YDL035C, strain GPR1, hits give low values 0.825 | locus YDL134C, strain PPH21, hits give low values 0.818 | locus YDL185W, strain tfp1, hits give low values 0.875 | locus YDL192W, strain arf1, hits give low values 0.867 | locus YDR069C, strain doa4, hits give low values 0.872 | locus YDR101C, strain arx1, hits give low values 0.887 | locus YDR137W, strain rgp1, hits give low values 0.388 | locus YDR150W, strain NUM1, hits give low values 0.899 | locus YDR159W, strain sac3, hits give low values 0.595 | locus YDR162C, strain NBP2, hits give low values 0.817 | locus YDR297W, strain sur2, hits give low values 0.893 | locus YDR318W, strain mcm21, hits give low values 0.841 | locus YDR335W, strain msn5, hits give low values 0.853 | locus YDR388W, hits give low values 0.868 | locus YDR392W, strain spt3, hits give low values 0.374 | locus YDR502C, strain sam2, hits give low values 0.815 | locus YEL003W, strain gim4, hits give low values 0.808 | locus YEL037C, strain rad23, hits give low values 0.915 | locus YEL061C, strain CIN8 (second series), hits give low values 0.889 | locus YEL061C, strain CIN8, hits give low values 0.891 | locus YER015W, strain faa2, hits give low values 0.761 | locus YER016W, strain bim1, hits give low values 0.904 | locus YER155C, strain BEM2 (second series), hits give low values 0.655 | locus YER155C, strain BEM2, hits give low values 0.922 | locus YER167W, strain BCK2, hits give low values 0.784 | locus YFR010W, strain ubp6, hits give low values 0.841 | locus YGL086W, strain mad1, hits give low values 0.827 | locus YGL240W, strain doc1, hits give low values 0.757 | locus YGL248W, strain PDE1, hits give low values 0.818 | locus YGL253W, strain hxk2, hits give low values 0.707 | locus YGR078C, strain PAC10, hits give low values 0.789 | locus YGR135W, strain pre9, hits give low values 0.858 | locus YHR013C, strain ard1, hits give low values 0.781 | locus YHR027C, strain rpn1, hits give low values 0.781 | locus YHR030C, strain SLT2, hits give low values 0.837 and 0.62 | locus YHR079C, strain IRE1 (second series), hits give low values 0.89 | locus YHR079C, strain IRE1, hits give low values 0.654 | locus YHR129C, strain ARP1, hits give low values 0.89 | locus YHR142W, strain chs7, hits give low values 0.856 | locus YHR200W, strain rpn10, hits give low values 0.851 | locus YIL066C, strain RNR3, hits give low values 0.805 | locus YIL125W, strain kgd1, hits give low values 0.893 | locus YIR030C, strain dcg1, hits give low values 0.918 | locus YJL092W, strain hpr5, hits give low values 0.859 | locus YJL095W, strain BCK1 (second series), hits give low values 0.798 | locus YJL095W, strain BCK1, hits give low values 0.625 and 0.71 | locus YJL115W, strain asf1, hits give low values 0.861 | locus YJL129C, strain trk1, hits give low values 0.703 | locus YJL134W, strain LCB3, hits give low values 0.927 | locus YJL164C, strain tpk1, hits give low values 0.871 | locus YJL166W, strain qcr8, hits give low values 0.813 | locus YJL168C, strain set2, hits give low values 0.915 | locus YJL187C, strain SWE1 (second series), hits give low values 0.843 | locus YJR066W, strain TOR1, hits give low values 0.738 | locus YJR075W, strain HOC1, hits give low values 0.79
inactive: locus YAL013W, strain DEP1, hits give low values 0.924 | locus YBR021W, strain FUR4, hits give low values 0.948 | locus YBR229C, strain ROT2, hits give low values 0.942 | locus YDL005C, strain med2, hits give low values 0.967 | locus YDL040C, strain nat1, hits give low values 0.949 | locus YDL074C, strain BRE1, hits give low values 0.83 | locus YDL101C, strain DUN1, hits give low values 0.913 | locus YDR001C, strain nth1, hits give low values 0.932 | locus YDR195W, strain ref2 0.956 | locus YDR334W, strain swr1, hits give low values 0.917 | locus YER110C, hits give low values 0.932 | locus YER111C, strain swi4, hits give low values 0.93 | locus YGL078C, strain dbp3, hits give low values 0.939 | locus YGL167C, strain pmr1, hits give low values 0.973 | locus YGL173C, strain kem1, hits give low values 0.907 | locus YGL227W, strain vid30, hits give low values 0.95 | locus YGR252W, strain gcn5, hits give low values 0.854 | locus YHR094C, strain hxt1, hits give low values 0.94 | locus YIL073C, strain SPO22, hits give low values 0.741 | locus YJL154C, strain vps35, hits give low values 0.928 | locus YJR043C, strain POL32, hits give low values 0.867
